Assay results: ChEMBL document CHEMBL1157539, “Thousands of chemical starting points for antimalarial lead identification” (Nature, 2010)

The compounds below were run on Plasmodium falciparum (assay: GSK_TCMDC: Inhibition of Plasmodium falciparum 3D7 in whole red blood cells, using parasite LDH activity as an index of growth. Test compounds present at 2uM).
Format: functional

Row | Compound | Inhibition
1 | c1ccc(-c2nc(Nc3nc4ccccc4[nH]3)[nH]c2-c2ccccc2)cc1 | 96%
2 | Cc1c(-c2cccc(Br)c2)[nH]c2nc(N)nc(N)c12 | 100%
3 | Cl.c1ccc2c(C3CCN(CCCCOc4ccc5c(c4)CCN(CC4CC4)CC5)CC3)c[nH]c2c1 | 99%
4 | CCC(C)NS(=O)(=O)c1ccc2nc(Nc3ccc(C)c(Cl)c3)n(C3CCCCC3)c2c1 (stereo not given) | 99%
5 | O=C(NC1CCCCN(Cc2ccccc2O)C1)c1cccc(Cl)c1.O=C(O)C(F)(F)F (stereo not given) | 86%
6 | NCc1ccc(-c2cccc(CNC3CCN(Cc4ccccc4)CC3)c2)cc1.O=C(O)C(F)(F)F | 100%
7 | Cc1cccc(CNc2nccc3[nH]c4ccccc4c23)c1.O=C(O)C(F)(F)F | 92%
8 | N#Cc1ccc(CNCCCCCCCNCc2ccc(-c3ccccc3)cc2)cc1 | 87%
9 | CCOC(=O)c1ccc(NC(=O)N[C@H]2CCN(CCCCCNC(=O)/C=C/c3ccc(Cl)c(Cl)c3)C2)cc1 | 98%
10 | Cc1c(C(=O)C2CC2CN2CCC(N3CCCC3)CC2)sc2ccccc12 (stereo not given) | 94%
11 | CCC(C(=O)Nc1cc(=O)[nH]c2nc(-c3ccco3)nn12)c1ccccc1 (stereo not given) | 87%
12 | CN1CC=C(c2csc3ccc(NC(=O)Nc4ccc(-c5ccncc5)c5ccccc45)cc23)CC1 | 93%
13 | CCOC(=O)CCc1cc(F)c(F)c(OC[C@H](O)CNC(C)(C)C(O)c2ccc3ccccc3c2)c1.Cl (stereo not given in full) | 99%
14 | CC(C)CNC(=S)N1CCCN(c2nc3ccc(Cl)cc3s2)CC1 | 95%
15 | C=CCC(C)n1ncc2c3c(N)nc(N)nc3ccc21 (stereo not given) | 93%
16 | Cc1cc(N(C)CCN(C)C)nc(Nc2ccc(Cl)cc2)n1 | 92%
17 | COc1c(C2CCN(CCN3CCC(CNC(=O)c4ccc(-c5ccc(C#N)cc5)cc4)CC3)CC2)ccc2c1CCCC2 | 100%
18 | CS(=O)(=O)N(c1ccc(F)cc1)c1cc(C(=O)N[C@@H](Cc2ccccc2)[C@H](O)CNCc2cccc(C(F)(F)F)c2)cc(N2CCCC2=O)c1.O=CO | 91%
19 | COc1ccc(CCc2ccc(-c3c(C)[nH]c(C)c(Cl)c3=O)cc2)cc1 | 98%
20 | COc1ccc2nccc([C@@H](O)CN3CCC(NCc4ccc5c(c4)NC(=O)C(C)(C)O5)CC3)c2c1.O=C(O)C(=O)O | 100%

Row | Compound | Inhibition
21 | CCOC(=O)c1ccc(OCCCCCCOc2ccc(Br)cc2)cc1 | 98%
22 | O=C(Nc1ccccc1)c1ccc(N2CCC(COc3cccc(C(F)(F)F)c3)CC2)nc1 | 96%
23 | COc1c(Br)cc(Br)cc1-c1ccc(CN2C3CCCC2CCC3)[nH]1.Cl | 88%
24 | Cc1ccc(N2CCN(C(=O)c3cccc(-c4cncc5nc(-c6ccco6)n(C)c45)c3)CC2)nc1 | 94%
25 | COc1c(C2CCN(CCCCNC(=O)c3cc(-c4ccc(Cl)cc4)oc3C)CC2)ccc2c1CCCC2 | 97%
26 | CN(C)CCNC(=O)c1ccc(-c2cnc3ccc(NCc4ccc(Cl)c(Cl)c4)nn23)cc1 | 98%
27 | COc1ccc(-c2nc(NC(=O)Cc3ccc(OC)c(OC)c3)sc2C)cc1 | 93%
28 | CCCOc1ccccc1-c1nc2[nH]c3c(c2c(=O)[nH]1)CCN(C)C3 | 87%
29 | O=C(NC1CC1)c1cnc(N2CCCC(c3ccccc3)C2)c(Cl)c1.O=C(O)C(F)(F)F (stereo not given) | 95%
30 | CC(C)N(Cc1cnc2nc(N)nc(N)c2n1)c1ccc(Cl)c(Cl)c1 | 100%
31 | CC(CCCCC(=O)Nc1ccc(CC(C)NCCc2cccc(Cl)c2)cc1)NCCc1cccc(Cl)c1 (stereo not given) | 91%
32 | CCCC(C)n1ccc2c3c(N)nc(N)nc3ccc21 (stereo not given) | 94%
33 | CN(C)C(=O)CCCn1c(CNCCCNc2cc(=O)c3ccccc3[nH]2)cc2c(Cl)cc(Cl)cc21.Cl | 89%
34 | O=C(NCc1ccccc1)OC1CNCCC1c1ccc(C(O)Cc2ccccc2)cc1.O=C(O)C(F)(F)F (stereo not given) | 87%
35 | COc1cccc2c(NN=Cc3cccc(Cl)c3)cc(C)nc12 | 100%
36 | O=C(Nc1ccc2c(c1)CCC2)c1cccc(CN2CCCN(Cc3cccc(O)c3)CC2)c1.O=C(O)C(F)(F)F | 91%
37 | COc1ccc(Cl)cc1N1CCN(CCCNC(=O)c2ccc(-c3nc4cc(Cl)c(Cl)cc4[nH]3)c(C)c2)CC1 | 100%
38 | COc1ccc(S(=O)(=O)N2CCOCC2)cc1NC(=O)c1cc2ccccc2o1 | 93%
39 | Cc1cc(NC2CCN(Cc3ccccc3)CC2)nc(NCCCCc2ccccc2)n1 | 100%
40 | Cc1cccc(NC(=O)NCc2ccccc2)n1 | 97%

These compounds were tested on Plasmodium falciparum (assay: GSK_TCMDC: Inhibition of Plasmodium falciparum Dd2 in whole red blood cells, using parasite LDH activity as an index of growth. Test compounds present at 2uM).
Format: functional

Row | Compound | Inhibition
41 | c1ccc(-c2nc(Nc3nc4ccccc4[nH]3)[nH]c2-c2ccccc2)cc1 | 61%
42 | Cc1c(-c2cccc(Br)c2)[nH]c2nc(N)nc(N)c12 | 61%
43 | Cl.c1ccc2c(C3CCN(CCCCOc4ccc5c(c4)CCN(CC4CC4)CC5)CC3)c[nH]c2c1 | 97%
44 | CCC(C)NS(=O)(=O)c1ccc2nc(Nc3ccc(C)c(Cl)c3)n(C3CCCCC3)c2c1 (stereo not given) | 98%
45 | O=C(NC1CCCCN(Cc2ccccc2O)C1)c1cccc(Cl)c1.O=C(O)C(F)(F)F (stereo not given) | 30%
46 | NCc1ccc(-c2cccc(CNC3CCN(Cc4ccccc4)CC3)c2)cc1.O=C(O)C(F)(F)F | 50%
47 | Cc1cccc(CNc2nccc3[nH]c4ccccc4c23)c1.O=C(O)C(F)(F)F | 51%
48 | N#Cc1ccc(CNCCCCCCCNCc2ccc(-c3ccccc3)cc2)cc1 | 10%
49 | CCOC(=O)c1ccc(NC(=O)N[C@H]2CCN(CCCCCNC(=O)/C=C/c3ccc(Cl)c(Cl)c3)C2)cc1 | 1%
50 | Cc1c(C(=O)C2CC2CN2CCC(N3CCCC3)CC2)sc2ccccc12 (stereo not given) | 9%
51 | CCC(C(=O)Nc1cc(=O)[nH]c2nc(-c3ccco3)nn12)c1ccccc1 (stereo not given) | 68%
52 | CN1CC=C(c2csc3ccc(NC(=O)Nc4ccc(-c5ccncc5)c5ccccc45)cc23)CC1 | 99%
53 | CCOC(=O)CCc1cc(F)c(F)c(OC[C@H](O)CNC(C)(C)C(O)c2ccc3ccccc3c2)c1.Cl (stereo not given in full) | 92%
54 | CC(C)CNC(=S)N1CCCN(c2nc3ccc(Cl)cc3s2)CC1 | 11%
55 | C=CCC(C)n1ncc2c3c(N)nc(N)nc3ccc21 (stereo not given) | 95%
56 | Cc1cc(N(C)CCN(C)C)nc(Nc2ccc(Cl)cc2)n1 | 14%
57 | COc1c(C2CCN(CCN3CCC(CNC(=O)c4ccc(-c5ccc(C#N)cc5)cc4)CC3)CC2)ccc2c1CCCC2 | 100%
58 | CS(=O)(=O)N(c1ccc(F)cc1)c1cc(C(=O)N[C@@H](Cc2ccccc2)[C@H](O)CNCc2cccc(C(F)(F)F)c2)cc(N2CCCC2=O)c1.O=CO | 65%
59 | COc1ccc(CCc2ccc(-c3c(C)[nH]c(C)c(Cl)c3=O)cc2)cc1 | 97%
60 | COc1ccc2nccc([C@@H](O)CN3CCC(NCc4ccc5c(c4)NC(=O)C(C)(C)O5)CC3)c2c1.O=C(O)C(=O)O | 70%

Row | Compound | Inhibition
61 | CCOC(=O)c1ccc(OCCCCCCOc2ccc(Br)cc2)cc1 | 0%
62 | O=C(Nc1ccccc1)c1ccc(N2CCC(COc3cccc(C(F)(F)F)c3)CC2)nc1 | 83%
63 | COc1c(Br)cc(Br)cc1-c1ccc(CN2C3CCCC2CCC3)[nH]1.Cl | 83%
64 | Cc1ccc(N2CCN(C(=O)c3cccc(-c4cncc5nc(-c6ccco6)n(C)c45)c3)CC2)nc1 | 91%
65 | COc1c(C2CCN(CCCCNC(=O)c3cc(-c4ccc(Cl)cc4)oc3C)CC2)ccc2c1CCCC2 | 27%
66 | CN(C)CCNC(=O)c1ccc(-c2cnc3ccc(NCc4ccc(Cl)c(Cl)c4)nn23)cc1 | 98%
67 | COc1ccc(-c2nc(NC(=O)Cc3ccc(OC)c(OC)c3)sc2C)cc1 | 22%
68 | CCCOc1ccccc1-c1nc2[nH]c3c(c2c(=O)[nH]1)CCN(C)C3 | 70%
69 | O=C(NC1CC1)c1cnc(N2CCCC(c3ccccc3)C2)c(Cl)c1.O=C(O)C(F)(F)F (stereo not given) | 94%
70 | CC(C)N(Cc1cnc2nc(N)nc(N)c2n1)c1ccc(Cl)c(Cl)c1 | 98%
71 | CC(CCCCC(=O)Nc1ccc(CC(C)NCCc2cccc(Cl)c2)cc1)NCCc1cccc(Cl)c1 (stereo not given) | 0%
72 | CCCC(C)n1ccc2c3c(N)nc(N)nc3ccc21 (stereo not given) | 91%
73 | CN(C)C(=O)CCCn1c(CNCCCNc2cc(=O)c3ccccc3[nH]2)cc2c(Cl)cc(Cl)cc21.Cl | 0%
74 | O=C(NCc1ccccc1)OC1CNCCC1c1ccc(C(O)Cc2ccccc2)cc1.O=C(O)C(F)(F)F (stereo not given) | 5%
75 | COc1cccc2c(NN=Cc3cccc(Cl)c3)cc(C)nc12 | 75%
76 | O=C(Nc1ccc2c(c1)CCC2)c1cccc(CN2CCCN(Cc3cccc(O)c3)CC2)c1.O=C(O)C(F)(F)F | 20%
77 | COc1ccc(Cl)cc1N1CCN(CCCNC(=O)c2ccc(-c3nc4cc(Cl)c(Cl)cc4[nH]3)c(C)c2)CC1 | 0%
78 | COc1ccc(S(=O)(=O)N2CCOCC2)cc1NC(=O)c1cc2ccccc2o1 | 0%
79 | Cc1cc(NC2CCN(Cc3ccccc3)CC2)nc(NCCCCc2ccccc2)n1 | 60%
80 | Cc1cccc(NC(=O)NCc2ccccc2)n1 | 2%
